PubChem BioAssay (NCI)
About 83,000 compounds went through this panel and 20% of them were active in at least one assay; those are over-represented in the sample as a whole.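 In brief: 96-well plates, 48 h treatment, single concentration, percent growth endpoint.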 Values without a mark were called inactive. Calls of active or inactive are those of the source. How the source made its calls: active means growth percent below 10; inactive means the rest.

Key:
Assay in all cases: NCI-60 one-dose screen, 48 h (100 = growth as untreated, 0 = no growth, -100 = all killed)
Details in all cases: 10 µM unless noted
HCT-15 colon = system: HCT-15 colon
HT29 colon = system: HT29 colon
SNB-75 CNS = system: SNB-75 CNS
U251 CNS = system: U251 CNS
PC-3 prostate = system: PC-3 prostate
SK-MEL-5 melanoma = system: SK-MEL-5 melanoma
UACC-62 melanoma = system: UACC-62 melanoma
LOX IMVI melanoma = system: LOX IMVI melanoma
SK-MEL-28 melanoma = system: SK-MEL-28 melanoma
SK-MEL-2 melanoma = system: SK-MEL-2 melanoma
EKVX NSCLC = system: EKVX NSCLC
SN12C renal = system: SN12C renal
UO-31 renal = system: UO-31 renal
TK-10 renal = system: TK-10 renal
ACHN renal = system: ACHN renal
CAKI-1 renal = system: CAKI-1 renal
A498 renal = system: A498 renal
CCRF-CEM leukemia = system: CCRF-CEM leukemia
MOLT-4 leukemia = system: MOLT-4 leukemia
SNB-19 CNS = system: SNB-19 CNS

SMILES | growth (HCT-15 colon) | growth (HT29 colon) | growth (SNB-75 CNS) | growth (U251 CNS) | growth (PC-3 prostate) | growth (SK-MEL-5 melanoma) | growth (UACC-62 melanoma) | growth (LOX IMVI melanoma) | growth (SK-MEL-28 melanoma) | growth (SK-MEL-2 melanoma) | growth (EKVX NSCLC) | growth (SN12C renal) | growth (UO-31 renal) | growth (TK-10 renal) | growth (ACHN renal) | growth (CAKI-1 renal) | growth (A498 renal) | growth (CCRF-CEM leukemia) | growth (MOLT-4 leukemia) | growth (SNB-19 CNS) [%]
O=C1c2cccnc2C(=O)c2c1c(C(=O)OCCc1ccccn1)c1ccccn21 | -75.9% (active) | -75% (active) | -85.3% (active) | -82.5% (active) | -3.59% (active) | -94.2% (active) | -55.6% (active) | -50% (active) | -33.3% (active) | -35.4% (active) | 25.4% | -33.4% (active) | -48.7% (active) | -43.9% (active) | -48.5% (active) | 8.74% (active) | -57% (active) | -14.1% (active) | -0.142% (active) | 
Cn1cc(-c2csc(-c3cn(CCCN4CCOCC4)c4ccc(F)cc34)n2)c2cccnc21 | 27.1% | 1.97% (active) | 87.1% | 51.1% |  | 25.1% |  | 26.6% | 77.5% | 86.3% | 63% | 78.5% | 50.2% | 75.1% | 63.8% | 79% | 36.1% | 36.4% | 32.1% | 77.1
CN(C)CCCC1(c2ccc(F)cc2)OCc2cc(-c3csc4ccccc34)ccc21 (centres undefined) | -59.7% (active) | -29.2% (active) | 29.7% | -57.1% (active) | 30% | -45.7% (active) | -86.3% (active) | -97.9% (active) | -84% (active) | 62.6% | 55.3% | 39.7% | 2.29% (active) | 62.1% | 0.407% (active) | 4.7% (active) | 90.2% | -14.3% (active) | -15.6% (active) | 
C=CCn1cc(-c2nc3ccccc3s2)c2cc(-c3ccc4c5c(cccc35)C(=O)N(CCO)C4=O)ccc21 | 94.3% | 98.2% | 98.9% | 97.2% | 83.7% | 96.1% |  | 95.4% | 110% | 105% | 81.3% | 89.2% | 62.7% | 138% | 94.5% | 75.2% | 113% | 104% | 91.3% | 
CCNC(=O)N1CCc2c(Br)c3c(c(OC)c2C1Cc1ccc(OC)cc1)OCO3 (centres undefined) | 24.6% | 14.4% | -7.7% (active) | 32.3% | 27.9% | 28.9% | 20.7% | 32.6% | 55.9% | 15.4% | 54.4% | 49.9% | 40.2% | 65.6% | 33.6% | 18.6% | -12.4% (active) | 31.5% | 23.6% | 
CS(=O)/C(C#N)=C\C=C\c1cccc(Cl)c1 (centres undefined) | -6.41% (active) | 8.51% (active) | 22.5% | 17.3% | 30.6% | 32.3% | 0.315% (active) | -53.2% (active) | 24.8% | 31.9% | 38.9% | 19.9% | 21.4% | 35% |  | 20.5% | 12.1% | 2.45% (active) | 7.07% (active) | 
Nc1ccc(-c2ccncc2)cc1NC(=O)N1CCCC1 | 100% | 72.9% | 85% | 89.8% | 91.2% | 99.3% | 91.7% | 112% | 96.1% | 87.9% | 104% | 100% | 88.7% | 85.2% | 108% | 95% | 76.8% | 88.1% | 87% | 
O=C(NCc1ccc(Cn2c(=O)sn(-c3ccccc3)c2=O)cc1)OCc1ccc2cccc(O)c2n1 | -30.3% (active) | -52.7% (active) | -22.6% (active) | 9.01% (active) | -68.9% (active) | -84.7% (active) | -61.9% (active) | -95.3% (active) | -62.3% (active) | -5.7% (active) | -35.9% (active) | -46.1% (active) | -99.6% (active) | -81.2% (active) | -99.9% (active) | -85.9% (active) | 39.3% | 0.307% (active) | -24.8% (active) | 
O=c1oc2c(cc1-c1ccccc1)c(=O)[nH]c1ccccc12 | 98.2% | 96.6% | 92.7% | 93.4% |  | 99.4% |  | 95.8% | 99.7% | 107% | 91.4% | 96.6% | 96.6% | 99.4% |  | 97.5% | 96.9% | 101% | 99.7% | 97.4
N#Cc1c(-c2ccccc2)nc2c(c(-c3ccccc3)nn2-c2ccccc2)c1-c1ccc(N2CCCCC2)cc1 | 107% | 110% | 84.2% | 96.8% | 90.5% | 99.2% | 92.8% | 96% | 106% | 110% | 99.5% | 99.4% | 84.9% | 103% | 101% | 86.1% | 97.7% | 96.5% | 95.5% | 
CN1c2ccccc2S(=O)(=O)n2c(SCC(=O)Nc3nc4ccc(F)cc4s3)nnc21 | 119% | 119% | 90.7% | 127% | 87.8% | 87.2% | 96.5% | 92.5% | 127% | 52.6% | 102% | 104% | -65.7% (active) | 130% | 96.1% | 97.3% | 119% | 31.1% | 81.9% | 
